Source: PubChem BioAssay
esBAF inh: SWI/SNF esBAF complex inhibition; mouse ES cells, Bmi1-luciferase knock-in reporter, 24 h; 100% = twice the neutral-well signal; 350,000 tested, 2% active; reporter increase, % at 12.5 µM; in the data active means activation above about 40%; inconclusive means no clear call, values can overlap the other calls;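 further: 0% = median of the plate's neutral control wells and 100% = double that signal; a rise in the Bmi1 reporter signal indicates esBAF inhibition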
HSF1 inh: HSF1 inhibition | 300,000 tested, 0.77% active | NIH3T3-HGL HSE-luciferase, MG132-induced, luminescence 8 h; hits give low values | AID 2098 | activity change, negative = inhibition, % at 7.5 µM (by protocol);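 active means more than half of replicate wells show activity change below -50%, luminescence cut by over half; inconclusive means some wells, but at most half, below -50%; inactive means no replicate well below -50%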;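 further: luciferase reports HSF-1 transcriptional activity via heat shock element; 0% = median of DMSO wells and -100% = zero luminescence signal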
Vif imaging: inhibitors of HIV Vif; HEK293T cells, Vif self-association by quenched fluorescence, imaging, 24 h; inhibition, % at 7.49 µM; AID 602346; 340,000 tested, 0.35% active; in the data active means inhibition above about 50%, passing the limit was not always enough; inconclusive means no clear call, values can overlap the other calls; inactive means below about 31%
HSF1 activator: increases HSF-1 driven luciferase reporter signal; 300,000 tested, 1.7% active; activation, % at 9 µM; NIH3T3-HGL HSF-1 luciferase reporter, MG132, 8 h; 100% = twice DMSO control signal; AID 504408;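 active means mean replicate activation of at least 50% with a set share of replicates each reaching 50%; inconclusive means only one of those two conditions met; inactive means mean below 50% and too few replicates reaching it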;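 further: 0% = median of the neutral control wells and 100% = twice that signal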
Numbers without * were called inactive. A selection: hits, their analogues and other compounds. The true share with any hit is near 3.4%.

Results for CCc1ccc(NC(=S)N2CCN(C)CC2)cc1 ?
HSF1 inh: 2.0; Vif imaging: -0.3; HSF1 activator: -21.7

Results for CCOc1ccc(NCc2cccn2-c2nnc(N3CCC(C(=O)NCCCN4CCCCC4)CC3)s2)cc1 ?
esBAF inh: -4.1; HSF1 inh: -57.4*; Vif imaging: -8.5; HSF1 activator: -67.6

Results for COc1cc2c(cc1OC)/C(=C/C(=O)c1ccc(C)cc1)NCC2 ?
esBAF inh: 12.9; HSF1 inh: -80.2*; Vif imaging: 7.1; HSF1 activator: -83.5

Results for COc1ccc(-c2csc(NC(=S)NC(=O)c3ccco3)n2)cc1 ?
esBAF inh: 2.7; HSF1 inh: 29.1; Vif imaging: 6.7; HSF1 activator: 51.7*

How did COc1ccccc1CNc1nc2cc(-c3ccccc3C)sc2c(=O)n1C do in these assays?
esBAF inh: 10.3; Vif imaging: -8.2

Results for CCCNC(=O)[C@H]1[C@H](CO)[C@H]2Cn3c(ccc(/C=C/c4ccccc4)c3=O)[C@@H]1N2C(=O)c1cccnc1 ?
esBAF inh: -3.0

Results for COC(=O)CN1C(=O)Nc2ccc(C)cc2C1c1ccccc1 (configuration not stated) ?
HSF1 inh: -70.0*; Vif imaging: -1.4; HSF1 activator: -72.6

How did CCOC(=O)C1CCCN(C(=O)COc2ccccc2O)C1 (configuration not stated) do in these assays?
esBAF inh: -0.3; HSF1 inh: 2.2; Vif imaging: 5.5; HSF1 activator: 43.4

Results for O=C(C[C@H]1C=C[C@H](NC(=O)C2CC2)[C@H](CO)O1)NC1CCC1 ?
esBAF inh: 0.7

What do the screens show for `COc1cc(SC)ccc1C(=O)NC1CCCCC1`?
esBAF inh: 54.1*; HSF1 inh: 5.3; Vif imaging: 12.9; HSF1 activator: 8.9

How did C[C@H](CO)N1C[C@H](C)[C@H](CN(C)C(=O)Nc2ccccc2)Oc2ccc(NC(=O)Nc3ccc4c(c3)OCO4)cc2CC1=O do in these assays?
esBAF inh: 5.1

Results for O=C(Nc1ccc(F)cc1)c1csc(Cc2ccccc2)n1 ?
HSF1 inh: 37.6; Vif imaging: -0.7; HSF1 activator: 59.0*

How did CC(/C=C/c1ccc2c(c1)OCO2)=N/NC(=O)c1ccncc1 do in these assays?
HSF1 inh: -70.5*; Vif imaging: 13.2; HSF1 activator: -76.5

How did CC=Cc1ccc2n(c1=O)C[C@@H]1[C@@H](CO)[C@H](C(=O)NCC)[C@H]2N1C(=O)Nc1cc(F)ccc1F (mixture of isomers) do in these assays?
esBAF inh: 1.1

Results for O=C(COC(=O)c1n[nH]c2ccccc12)NC1CCCCC1 ?
esBAF inh: 14.6; Vif imaging: -4.6

What do the screens show for `CCN1[C@H](C(=O)NCc2ccccc2)[C@@H](CO)[C@@H]2Cn3c(ccc(-c4ccccc4OC)c3=O)[C@@H]21`?
esBAF inh: -3.4

How did C[C@H](CO)N1C[C@H](C)[C@@H](CN(C)C(=O)Nc2ccc(C(F)(F)F)cc2)OCCCC[C@H](C)Oc2ccc(NC(=O)c3ccncc3)cc2C1=O do in these assays?
esBAF inh: 3.9

Results for O=C(/C=C/c1ccc2c(c1)OCCCO2)c1ccc2ccccc2c1O ?
esBAF inh: 45.0*; HSF1 inh: 16.3; Vif imaging: 1.8; HSF1 activator: 40.5

Results for O=[N+]([O-])c1ccc(-c2csc(Nc3ccccc3)[n+]2Cc2ccccc2)cc1 ?
HSF1 inh: 30.9; Vif imaging: -9.2; HSF1 activator: 84.1*

How did CCCN1CCN(CCCNC(=O)c2ccc3nc(N4CCC(C)CC4)sc3c2)CC1 do in these assays?
esBAF inh: 55.4*; HSF1 inh: inconclusive; Vif imaging: 6.8; HSF1 activator: -53.4

What do the screens show for `CCOC(=O)C1=C(c2ccccc2)NC(=O)NC1c1cc(Br)c(O)c(OC)c1` (configuration not stated)?
esBAF inh: 4.9; HSF1 inh: 31.7; Vif imaging: -5.6; HSF1 activator: 78.6*

What do the screens show for `O=C(C[C@H]1C=C[C@H](NC(=O)NC2CCCC2)[C@@H](CO)O1)NCc1ccc(F)cc1`?
esBAF inh: -2.2

Results for C[C@@H]1CN([C@H](C)CO)C(=O)c2cc(NC(=O)CCC(F)(F)F)ccc2O[C@@H](C)CCCCO[C@H]1CN(C)C(=O)c1ccncc1 ?
esBAF inh: -6.0

What do the screens show for `O=C1c2cccnc2-c2ncccc21`?
esBAF inh: -14.1; HSF1 inh: 8.0; Vif imaging: -5.6; HSF1 activator: -8.8

Results for COc1ccccc1S(=O)(=O)N[C@@H]1C=C[C@H](CC(=O)N2CCN(C)CC2)O[C@H]1CO ?
esBAF inh: 5.4

What do the screens show for `O=C(CSc1nnc2c(Cl)cc(C(F)(F)F)cn12)N(Cc1ccccc1)Cc1ccccc1`?
HSF1 inh: 57.3; Vif imaging: 6.4; HSF1 activator: 104.7*

What do the screens show for `O=C(NC1CCCC1)N[C@@H]1CC[C@@H](CC(=O)N2CCOCC2)O[C@H]1CO`?
esBAF inh: -0.5

What do the screens show for `Cc1ccc(C(=O)Nc2ccc(Cl)cc2C)c(Cl)c1`?
esBAF inh: 26.2; HSF1 inh: 49.1; Vif imaging: 2.6; HSF1 activator: 67.1*

What do the screens show for `COc1c2ccoc2nc2c(OC)c(OC[C@@H](O)C(C)(C)O)ccc12`?
esBAF inh: 7.9; Vif imaging: 56.8*

Results for O=C(CSc1nnc2c(Cl)cc(C(F)(F)F)cn12)NCc1ccc(F)cc1 ?
HSF1 inh: -1.6; Vif imaging: -3.0; HSF1 activator: 19.7

How did CCc1ccc(-c2nc(CSCC(=O)NCc3ccco3)c(C)o2)cc1 do in these assays?
HSF1 inh: -71.8*; Vif imaging: -14.4; HSF1 activator: -77.0

What do the screens show for `N#CCc1nc2ccc(S(=O)(=O)N3CCOCC3)cc2s1`?
esBAF inh: -9.6; HSF1 inh: 0.3; Vif imaging: -3.6; HSF1 activator: 4.6

What do the screens show for `O=C(Nc1nc2ccccc2[nH]1)c1ccc(OC(F)F)cc1`?
esBAF inh: -63.0; HSF1 inh: 39.1; Vif imaging: 0.7; HSF1 activator: 68.2*

How did CC(C)c1cn(CC[C@H]2CC[C@H](NS(=O)(=O)Cc3ccccc3)[C@H](CO)O2)nn1 do in these assays?
esBAF inh: -2.6

How did COc1cc(C(=O)Nc2nc3ccccc3[nH]2)ccc1OC(F)F do in these assays?
HSF1 inh: 22.8; Vif imaging: -8.7; HSF1 activator: 48.0

Results for COc1ccc(C(CC(=O)Nc2nccs2)n2cccc2)cc1 (configuration not stated) ?
esBAF inh: 60.6*; HSF1 inh: 32.7; Vif imaging: 9.1; HSF1 activator: 57.8*

Results for COc1cccc(Nc2nc(-c3sc(C)nc3C)cs2)c1 ?
esBAF inh: 70.9*; HSF1 inh: 22.9; Vif imaging: -3.9; HSF1 activator: 41.2
